“And” between values parts separate entries of the source, which are not always exact repeats. Equal values may be shown once. Where a structure was tested more than once in an assay, its records may differ in their call. The source made the active and inactive calls. Rule for the calls: active = hit-call score of the fitted dose curve at least 0.9, where 1 is the maximum; inactive = score below 0.9.
These molecules were tested against Retinoic acid receptor alpha (Homo sapiens) (UniProt P10276) (assay: ATG_DR5_RAR_CIS: Attagene CIS-FACTORIAL HepG2 Assay for human Retinoic Acid Receptor Alpha (RARE), DR5 submotif (AID 2282934;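 for AC50: reporter responds to endogenous RAR alpha beta and gamma in HepG2 not RARA alone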)). Conditions: HepG2 Attagene cis-factorial RARE DR5 reporter, mRNA; actives raise or lower the signal.
Sequence of Retinoic acid receptor alpha (Homo sapiens) (P10276 whole entry, looked up): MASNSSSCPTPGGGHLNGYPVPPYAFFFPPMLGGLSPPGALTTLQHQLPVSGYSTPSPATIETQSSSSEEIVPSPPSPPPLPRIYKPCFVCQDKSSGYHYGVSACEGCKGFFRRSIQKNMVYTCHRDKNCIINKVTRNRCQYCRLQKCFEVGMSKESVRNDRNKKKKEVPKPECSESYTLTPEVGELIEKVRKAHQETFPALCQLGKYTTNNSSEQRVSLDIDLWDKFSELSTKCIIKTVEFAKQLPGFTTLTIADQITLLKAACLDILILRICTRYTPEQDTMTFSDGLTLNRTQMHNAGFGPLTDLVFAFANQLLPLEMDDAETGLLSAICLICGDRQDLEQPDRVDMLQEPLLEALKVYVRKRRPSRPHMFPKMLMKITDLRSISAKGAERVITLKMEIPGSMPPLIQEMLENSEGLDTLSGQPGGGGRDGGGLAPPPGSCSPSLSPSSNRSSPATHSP
Method: ATG_CIS is a cell-based, multiplexed-readout assay that uses HepG2, a human liver cell line, with measurements taken at 24 hours after chemical dosing in a 24-well plate.ATG_DR5_RAR_CIS is one of 52 assay component(s) measured or calculated from the ATG_CIS assay. It is designed to make measurements of mRNA induction, a form of inducible reporter, as detected with fluorescence intensity signals by Reverse transcription polymerase chain reaction (RT-PCR) and Capillary electrophoresis technology.Data from the assay component ATG_DR5_RAR_CIS was analyzed into 1 assay endpoint. This assay endpoint, ATG_DR5_CIS, was analyzed with bidirectional fitting relative to DMSO as the negative control and baseline of activity. Using a type of inducible reporter, measures of mRNA for gain or loss-of-signal activity can be used to understand the reporter gene at the transcription factor-level as they relate to the gene RARA and RARB and RARG. Furthermore, this assay endpoint can be referred to as a primary readout, because this assay has produced multiple assay endpoints where this one serves a reporter gene function. To generalize the intended target to other relatable targets, this assay endpoint is annotated to the nuclear receptor intended target family, where the subfamily is non-steroidal.
Human liver HepG2 cells are transiently transfected with multiple reporter transcription units (MRTUs) in 6-well plates using FuGene 6 reagent (Roche; 3 ml FuGene/1 mg DNA). The MRTU constructs are regulated by a cis-regulating element (promoter). […] A major difference between the CIS and TRANS system is that in CIS activities of endogenous TFs are measured, whereas the TRANS assay evaluates changes in activities of exogenous, chimeric NR-Gal4 proteins. […] At the end of 24 hour incubation, total RNA was isolated using TriZol reagent (Invitrogen). The isolated RNA is then reverse-transcribed using oligo(dT) primer and Mo-MLV reverse transcriptase (Invitrogen) with DNAse I (Ambion) treatment for 30 min. The one-tenth of the produced cDNA was amplified by PCR using Taq DNA polymerase (Invitrogen) and two reporter sequence-specific primers. The PCR products were fluorescently labeled by primer extension with 6-arboxyfluorescein (6-FAM) 5'-labeled reporter sequence-specific primer (2 min at 95 C, 20 s at 68 C and 10 min at 72 C) and these products were digested with 5U of HpaI (New England Biolabs) for 2h at 37 C. The fragments were purified using Qiaquick PCR columns (Qiagen), analyzed on an ABI 3130xL genetic analyzer (Applied Biosystems) with peak positions identified by using a set of X-rhodamine (ROX)-labeled MapMarker1000 molecular weight standards (BioVentures). The raw capillary electrophoresis data was processed using Attagraph software (Attagene).
With `ClC1=C(Cl)[C@]2(Cl)[C@@H]3[C@@H](Cl)[C@H]4O[C@H]4[C@@H]3C1(Cl)C2(Cl)Cl` the AC50 was 3.4 µM (active).
With `CC(C)(c1ccccc1)c1ccc(O)cc1` the AC50 was 1.8 µM (active) and 11.7 µM (active) and the outcome was “inactive”.
For `O=C(N[C@H]1CN2CCC1CC2)c1cc2ccoc2cn1`, the outcome was “inactive”.
In the case of `ClC1=C(Cl)[C@]2(Cl)[C@@H]3[C@@H]4C[C@@H]([C@H]5O[C@@H]45)[C@@H]3[C@@]1(Cl)C2(Cl)Cl`, the AC50 is reported as 0.571 µM (active).
`C=CC(N)=O` was tested, and the outcome was “inactive”.
`Clc1ccc(Cl)cc1` was tested, and the outcome was “inactive”.
For `Nc1ccc(-c2ccc(N)cc2)cc1`, the outcome was “inactive”.
With `COS(=O)(=O)OC` the outcome was “inactive”.
`Oc1ccc(Cl)cc1Cl` was tested, and the outcome was “inactive”.
`Cc1cc(-c2ccc(N)c(C)c2)ccc1N` was tested, and the outcome was “inactive”.
`C1CC2OC2CC1C1CO1` (stereo unspecified) was tested, and the outcome was “inactive”.
`c1cc2ccc3cccc4ccc(c1)c2c34` was tested, and the AC50 was 7.9 µM (active).
With `NS(=O)(=O)C(F)(F)C(F)(F)C(F)(F)C(F)(F)C(F)(F)C(F)(F)C(F)(F)C(F)(F)F` the outcome was “inactive” and the AC50 was 40.4 µM (active) and 29.7 µM (active).
For `CN(C)CCO`, the outcome was “inactive”.
For `Oc1c(Cl)c(Cl)c(Cl)c(Cl)c1Cl`, the outcome was “inactive” and the AC50 was 14.1 µM (active).
`O=S(=O)(O)C(F)(F)C(F)(F)C(F)(F)C(F)(F)F` was tested, and the outcome was “inactive”.
In the case of `Cc1ccccc1CO[C@@H]1C[C@@]2(C(C)C)CC[C@]1(C)O2`, the outcome is reported as “inactive”.
For `CCCCCCCCCC[N+](C)(C)CCCCCCCCCC`, the outcome was “inactive”.
For `CCCCCCCCCc1ccc(O)cc1`, the outcome was “inactive”.
`ClC1=C(Cl)[C@]2(Cl)[C@@H]3[C@H]4C[C@H]([C@@H]5O[C@H]45)[C@@H]3[C@@]1(Cl)C2(Cl)Cl` was tested, and the AC50 was 1.14 µM (active).
For `Clc1ccc(C(Cl)(Cl)Cl)cc1`, the outcome was “inactive”.
`Cc1cc2c3c(c1)C(c1ccccc1)=N[C@@H](NC(=O)c1ccncc1)C(=O)N3CC2` was tested, and the outcome was “inactive”.
In the case of `O=C(NC(=O)c1c(F)cccc1F)Nc1cc(Cl)c(OC(F)(F)C(F)F)c(Cl)c1`, the outcome is reported as “inactive”.
In the case of `Clc1ccc(C(c2ccccc2Cl)C(Cl)(Cl)Cl)cc1` (stereo unspecified), the outcome is reported as “inactive”.
With `Cc1cccc(C)c1N` the outcome was “inactive”.
`C=CC(=O)NCNC(=O)C=C` was tested, and the outcome was “inactive”.
In the case of `O=C(O)C(F)(F)C(F)(F)C(F)(F)C(F)(F)C(F)(F)C(F)(F)C(F)(F)C(F)(F)C(F)(F)F`, the outcome is reported as “inactive”.
With `CC(C)(O)C(=O)Nc1ccc([N+](=O)[O-])c(C(F)(F)F)c1` the outcome was “inactive”.
With `Cc1cc(O)ccc1Cl` the outcome was “inactive”.
For `CC#Cc1cc(C)nc(Nc2ccccc2)n1`, the outcome was “inactive”.
With `O=C(NC(=O)c1cc(F)c(F)cc1Cl)Nc1cc(F)ccc1N1CCC(C(=O)O)CC1` the AC50 was 4.16 µM (active).
`c1ccc(-c2ccccc2)cc1` was tested, and the outcome was “inactive”.
For `CCC(C)(CC)c1cc(NC(=O)c2c(OC)cccc2OC)on1`, the AC50 was 12.7 µM (active).
For `C[C@]12CCC(=O)C=C1CC[C@@H]1[C@@H]2CC[C@]2(C)C(=O)CC[C@@H]12`, the outcome was “inactive” and the AC50 was 36.7 µM (active) and 27.5 µM (active).
`OCC(O)CO` was tested, and the outcome was “inactive”.
`ClC(Cl)=C(c1ccc(Cl)cc1)c1ccc(Cl)cc1` was tested, and the outcome was “inactive” and the AC50 was 13.2 µM (active).
